Assay results from PubChem BioAssay (NCI).
The panel holds about 83,000 compounds, 20% with a hit somewhere; the sample as a whole holds those more often.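 How to read the values: 0–100, growth inhibition (40 = 60% inhibited); 0, no net growth; -100 to 0, cell death (-40 = 40% of starting cells died; -100 = all dead).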 Calls of active or inactive are those of the source. How the source made its calls: active means growth percent below 10; inactive means the rest.

Key:
Assay in all cases: NCI-60 one-dose screen, 48 h (100 = growth as untreated, 0 = no growth, -100 = all killed)
HCT-15 colon = details: 10 µM unless noted
HT29 colon = details: 10 µM unless noted
SNB-75 CNS = details: 10 µM unless noted
SNB-19 CNS = details: 10 µM unless noted
U251 CNS = details: 10 µM unless noted
SK-MEL-5 melanoma = details: 10 µM unless noted
UACC-62 melanoma = details: 10 µM unless noted
SK-MEL-28 melanoma = details: 10 µM unless noted
SK-MEL-2 melanoma = details: 10 µM unless noted
EKVX NSCLC = details: 10 µM unless noted
SN12C renal = details: 10 µM unless noted
UO-31 renal = details: 10 µM unless noted
TK-10 renal = details: 10 µM unless noted
CAKI-1 renal = details: 10 µM unless noted
A498 renal = details: 10 µM unless noted
CCRF-CEM leukemia = details: 10 µM unless noted
MOLT-4 leukemia = details: 10 µM unless noted
ACHN renal = details: 10 µM unless noted
PC-3 prostate = details: 10 µM unless noted
LOX IMVI melanoma = details: 10 µM

Measured: growth

CN(C)CCN(C)CC(C)(C)C(=O)/C=C/c1ccc(Cl)c(Cl)c1
active: HCT-15 colon -86.4% [100 µM] | HT29 colon -77.5% [100 µM] | SNB-75 CNS -99.3% [100 µM] | SNB-19 CNS -98.6% [100 µM] | U251 CNS -95.1% [100 µM] | SK-MEL-5 melanoma -99.3% [100 µM] | UACC-62 melanoma -95.6% [100 µM] | SK-MEL-28 melanoma -98.6% [100 µM] | SK-MEL-2 melanoma -93.3% [100 µM] | EKVX NSCLC -82.4% [100 µM] | SN12C renal -96.2% [100 µM] | UO-31 renal -100% [100 µM] | TK-10 renal -97.7% [100 µM] | CAKI-1 renal -100% [100 µM] | A498 renal -96% [100 µM] | CCRF-CEM leukemia -0.943% [100 µM] | MOLT-4 leukemia -23.3% [100 µM]

CC[n+]1ccc(Nc2ccc(NC(=O)c3ccc(Nc4cc[n+](CC)c5ccc([N+](=O)[O-])cc45)cc3)cc2)cc1
inactive: HCT-15 colon 96.2% | HT29 colon 57.1% | SNB-75 CNS 98.4% | SNB-19 CNS 71.6% | U251 CNS 62.5% | SK-MEL-5 melanoma 65.7% | UACC-62 melanoma 79.4% | SK-MEL-28 melanoma 90.3% | SK-MEL-2 melanoma 111% | UO-31 renal 91.4% | TK-10 renal 152% | ACHN renal 96.9% | CAKI-1 renal 94.2% | A498 renal 103% | CCRF-CEM leukemia 89.1% | MOLT-4 leukemia 93.3%

C/C(=N\NC(=S)N1CC2CCC(CC2)C1)c1ccccn1
active: U251 CNS 5.52% | PC-3 prostate -4.47% | SK-MEL-5 melanoma -68.3% | UACC-62 melanoma -36.7% | LOX IMVI melanoma 4.04% | EKVX NSCLC -6.66% | SN12C renal 4.27% | UO-31 renal -8.11% | CAKI-1 renal 0.118% | A498 renal -12.4% | CCRF-CEM leukemia 3.63% | MOLT-4 leukemia 3.87%
inactive: HCT-15 colon 18.4% | SNB-75 CNS 33.8% | SNB-19 CNS 11.7% | SK-MEL-28 melanoma 37.9% | SK-MEL-2 melanoma 13.7% | TK-10 renal 21.6% | ACHN renal 15.1%

O=C(Cc1nc2cc(Cl)c(Cl)cc2nc1CC(=O)c1ccccc1)c1ccccc1
inactive: HCT-15 colon 69.6% | HT29 colon 65.3% | SNB-75 CNS 70.4% | U251 CNS 86.6% | PC-3 prostate 59.4% | SK-MEL-5 melanoma 90.3% | LOX IMVI melanoma 62.2% | SK-MEL-28 melanoma 91.1% | SK-MEL-2 melanoma 90.2% | EKVX NSCLC 51.4% | SN12C renal 75.4% | TK-10 renal 119% | ACHN renal 59.2% | CAKI-1 renal 68.6% | A498 renal 125% | CCRF-CEM leukemia 27.1% | MOLT-4 leukemia 28.9%

Nc1nc(-c2ccccc2)nc(N)c1N=O
inactive: HCT-15 colon 53.6% | SNB-75 CNS 44.8% | SNB-19 CNS 88.7% | U251 CNS 52.4% | PC-3 prostate 79.9% | SK-MEL-5 melanoma 100% | UACC-62 melanoma 71.8% | LOX IMVI melanoma 66.7% | SK-MEL-28 melanoma 75.3% | SK-MEL-2 melanoma 88% | EKVX NSCLC 89.1% | SN12C renal 74% | UO-31 renal 45.8% | TK-10 renal 51.6% | ACHN renal 58.9% | CAKI-1 renal 32.4% | A498 renal 112% | CCRF-CEM leukemia 34.8% | MOLT-4 leukemia 58.1%

S=C(S)OCN1CCOCC1
inactive: HCT-15 colon 91.3% | HT29 colon 19.7% | SNB-19 CNS 103% | U251 CNS 40.9% | PC-3 prostate 89.6% | SK-MEL-5 melanoma 101% | UACC-62 melanoma 98.8% | LOX IMVI melanoma 63.4% | UO-31 renal 75.9% | TK-10 renal 97.9% | ACHN renal 100% | CAKI-1 renal 92.6% | A498 renal 70.6% | CCRF-CEM leukemia 59% | MOLT-4 leukemia 92.5%

CCCCN(CCCC)CCCCCCCCCCO
inactive: HCT-15 colon 94.3% | SNB-75 CNS 101% | SNB-19 CNS 110% | U251 CNS 102% | PC-3 prostate 115% | SK-MEL-5 melanoma 103% | UACC-62 melanoma 114% | LOX IMVI melanoma 95.2% | SK-MEL-28 melanoma 112% | SK-MEL-2 melanoma 86.9% | UO-31 renal 81.3% | TK-10 renal 93.6% | ACHN renal 97.1% | CAKI-1 renal 105% | A498 renal 123% | CCRF-CEM leukemia 98% | MOLT-4 leukemia 83%

O=C(/C=C/C(Cl)(Cl)Cl)Nc1ccc(Cl)cc1
inactive: HCT-15 colon 88.3% | SNB-75 CNS 110% | SNB-19 CNS 103% | U251 CNS 100% | PC-3 prostate 104% | SK-MEL-5 melanoma 90.8% | UACC-62 melanoma 98.5% | SK-MEL-2 melanoma 84.6% | EKVX NSCLC 94.2% | SN12C renal 101% | TK-10 renal 129% | ACHN renal 104% | CAKI-1 renal 101% | A498 renal 101% | CCRF-CEM leukemia 73.2% | MOLT-4 leukemia 84.2%
active: LOX IMVI melanoma -69.8% | UO-31 renal -78%

CCCCCCCCCCCCCCCc1ccc(C(=O)C[n+]2ccccc2)cc1
inactive: A498 renal 41.1%
active: HCT-15 colon -48.6% | SNB-75 CNS -55% | SNB-19 CNS -84.1% | U251 CNS -42.2% | PC-3 prostate -90.7% | SK-MEL-5 melanoma -31.6% | UACC-62 melanoma -27.6% | LOX IMVI melanoma -55.9% | SK-MEL-28 melanoma -14.5% | SK-MEL-2 melanoma -80.9% | EKVX NSCLC -51.6% | SN12C renal -60.7% | UO-31 renal -97.2% | ACHN renal -49.3% | CCRF-CEM leukemia -62.1% | MOLT-4 leukemia -76.3%

C1=C(c2ccccc2)c2ccccc2C1
inactive: HCT-15 colon 87.6% | HT29 colon 105% | SNB-75 CNS 90.9% | U251 CNS 108% | PC-3 prostate 82.6% | SK-MEL-5 melanoma 108% | LOX IMVI melanoma 89.7% | SK-MEL-28 melanoma 116% | SK-MEL-2 melanoma 94.4% | EKVX NSCLC 90.5% | UO-31 renal 68.8% | TK-10 renal 119% | ACHN renal 81.7% | CAKI-1 renal 76.4% | A498 renal 68.5% | MOLT-4 leukemia 92.4%

c1ccc2sc(SSN3CC4CCC(CC4)C3)nc2c1
inactive: HCT-15 colon 110% | SNB-75 CNS 85.8% | SNB-19 CNS 105% | U251 CNS 106% | PC-3 prostate 100% | SK-MEL-5 melanoma 97.9% | UACC-62 melanoma 90.5% | LOX IMVI melanoma 92.1% | SK-MEL-28 melanoma 132% | SK-MEL-2 melanoma 124% | EKVX NSCLC 106% | SN12C renal 104% | UO-31 renal 55.1% | TK-10 renal 121% | ACHN renal 98.3% | CAKI-1 renal 104% | A498 renal 142% | MOLT-4 leukemia 56.3%

CN(C)CC(C)(CN(C)C)C(=O)/C=C/c1c(Cl)cccc1Cl
inactive: HT29 colon 12.2% | SNB-75 CNS 64.5% | U251 CNS 40.4% | PC-3 prostate 46.2% | SK-MEL-5 melanoma 56.3% | SK-MEL-2 melanoma 79.7% | SN12C renal 50.9% | CAKI-1 renal 52.7% | A498 renal 119%
active: HCT-15 colon -65.6% | LOX IMVI melanoma -100% | SK-MEL-28 melanoma 4.32% | EKVX NSCLC 5.55% | TK-10 renal -8.98% | ACHN renal -100% | CCRF-CEM leukemia -4.65% | MOLT-4 leukemia -19.3%

CCc1cnc2ccccc2c1/C=C/c1ccc(N(C)C)cc1
inactive: HCT-15 colon 26% | SNB-75 CNS 43.4% | SNB-19 CNS 41.1% | U251 CNS 26% | PC-3 prostate 54.7% | SK-MEL-5 melanoma 46.6% | UACC-62 melanoma 25.3% | LOX IMVI melanoma 43.7% | SK-MEL-28 melanoma 59.9% | SK-MEL-2 melanoma 30.3% | EKVX NSCLC 62.4% | SN12C renal 52.3% | UO-31 renal 44.6% | TK-10 renal 57.1% | ACHN renal 60.3% | CAKI-1 renal 51.6% | A498 renal 34% | CCRF-CEM leukemia 32.9% | MOLT-4 leukemia 33.9%

CC(C)(C)c1ccc(O)c(Br)c1
inactive: HCT-15 colon 104% | SNB-75 CNS 77% | SNB-19 CNS 95.9% | U251 CNS 106% | PC-3 prostate 101% | SK-MEL-5 melanoma 96.4% | UACC-62 melanoma 98.2% | LOX IMVI melanoma 98.3% | SK-MEL-28 melanoma 102% | SK-MEL-2 melanoma 126% | SN12C renal 94.6% | UO-31 renal 86.5% | TK-10 renal 111% | ACHN renal 104% | CAKI-1 renal 96.4% | A498 renal 73.4% | MOLT-4 leukemia 112%
active: CCRF-CEM leukemia 7.22%

CCN(CC)CC(O)CNc1ccc(NCC2CO2)c2c1C(=O)c1ccccc1C2=O (stereo unspecified)
inactive: EKVX NSCLC 23.5% | A498 renal 81.6%
active: HCT-15 colon -38.1% | SNB-75 CNS -66% | SNB-19 CNS 3.77% | U251 CNS -51.8% | PC-3 prostate -28.4% | SK-MEL-5 melanoma -89.8% | UACC-62 melanoma -73.5% | LOX IMVI melanoma -54.1% | SK-MEL-2 melanoma -46.5% | SN12C renal -15.9% | UO-31 renal -40.6% | TK-10 renal -27% | CAKI-1 renal -32% | CCRF-CEM leukemia -29.9% | MOLT-4 leukemia -23.1%

Cc1cc(Br)c2nsnc2c1[N+](=O)[O-]
inactive: HCT-15 colon 27.4% | SNB-75 CNS 50.1% | SNB-19 CNS 52.9% | U251 CNS 36.9% | PC-3 prostate 49% | SK-MEL-5 melanoma 54.1% | UACC-62 melanoma 56.5% | SK-MEL-28 melanoma 63.3% | EKVX NSCLC 106% | SN12C renal 29.4% | UO-31 renal 40.2% | TK-10 renal 36% | ACHN renal 36.2% | A498 renal 99.2% | CCRF-CEM leukemia 20.1% | MOLT-4 leukemia 39.4%
active: LOX IMVI melanoma 8.37% | CAKI-1 renal -34.5%

O=C(/C(Cl)=N/O)c1ccc(-c2ccccc2)cc1
inactive: HCT-15 colon 94.5% | SNB-75 CNS 113% | SNB-19 CNS 105% | U251 CNS 96.1% | PC-3 prostate 98.6% | SK-MEL-5 melanoma 98.7% | UACC-62 melanoma 97.9% | SK-MEL-28 melanoma 110% | SK-MEL-2 melanoma 110% | SN12C renal 103% | UO-31 renal 57.9% | TK-10 renal 106% | ACHN renal 86.8% | CAKI-1 renal 91.1% | A498 renal 123% | MOLT-4 leukemia 83.3%
active: LOX IMVI melanoma -41.5% | CCRF-CEM leukemia 8.56%
